Test results as given in PubChem BioAssay AID1347165 (National Center for Advancing Translational Sciences (NCATS), 2019).
Among all 220,000 compounds or so, about 5,700 (2.6%) were called active. Inconclusive results (about 18%) are left out. The sample as a whole holds a higher share of actives than the screen did. Unmarked numbers belong to inactive results. The call rests on the fitted dose curve; in most records, active means well fitted inhibition curve with a large enough effect; inconclusive means small, poorly fitted or top-dose-only effect; inactive means no such curve, though single readings can be large or run the other way.

Biological target: Lysine-specific demethylase 5B (Homo sapiens) (UniProt Q9UGL1)
Test: Primary screen for KDM5B Histone Demethylases FDH-coupled qHTS; further: nearly all actives have a fitted effect of over 70% in size; on activity change, negative = inhibition: 0% is about no effect
Conditions: FDH-coupled NADH fluorescence (FDH is formaldehyde dehydrogenase); series mostly up to 57.7 µM; activity change, negative = inhibition: at the top concentration
In short: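 qHTS format, multiple compound concentrations. Buffer 50 mM HEPES pH 7.5/0.01% Tween-20; 200 nM KDM5BΔAP final; 10 min compound preincubation; substrate-mix levels 12.5 µM peptide, 25 µM α-KG, 0.25 mM NAD⁺; 30 min RT; ΔRFU.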
Potency means the concentration at half of the fitted maximal effect.

Sequence of Lysine-specific demethylase 5B (Homo sapiens) (Q9UGL1 whole entry, looked up): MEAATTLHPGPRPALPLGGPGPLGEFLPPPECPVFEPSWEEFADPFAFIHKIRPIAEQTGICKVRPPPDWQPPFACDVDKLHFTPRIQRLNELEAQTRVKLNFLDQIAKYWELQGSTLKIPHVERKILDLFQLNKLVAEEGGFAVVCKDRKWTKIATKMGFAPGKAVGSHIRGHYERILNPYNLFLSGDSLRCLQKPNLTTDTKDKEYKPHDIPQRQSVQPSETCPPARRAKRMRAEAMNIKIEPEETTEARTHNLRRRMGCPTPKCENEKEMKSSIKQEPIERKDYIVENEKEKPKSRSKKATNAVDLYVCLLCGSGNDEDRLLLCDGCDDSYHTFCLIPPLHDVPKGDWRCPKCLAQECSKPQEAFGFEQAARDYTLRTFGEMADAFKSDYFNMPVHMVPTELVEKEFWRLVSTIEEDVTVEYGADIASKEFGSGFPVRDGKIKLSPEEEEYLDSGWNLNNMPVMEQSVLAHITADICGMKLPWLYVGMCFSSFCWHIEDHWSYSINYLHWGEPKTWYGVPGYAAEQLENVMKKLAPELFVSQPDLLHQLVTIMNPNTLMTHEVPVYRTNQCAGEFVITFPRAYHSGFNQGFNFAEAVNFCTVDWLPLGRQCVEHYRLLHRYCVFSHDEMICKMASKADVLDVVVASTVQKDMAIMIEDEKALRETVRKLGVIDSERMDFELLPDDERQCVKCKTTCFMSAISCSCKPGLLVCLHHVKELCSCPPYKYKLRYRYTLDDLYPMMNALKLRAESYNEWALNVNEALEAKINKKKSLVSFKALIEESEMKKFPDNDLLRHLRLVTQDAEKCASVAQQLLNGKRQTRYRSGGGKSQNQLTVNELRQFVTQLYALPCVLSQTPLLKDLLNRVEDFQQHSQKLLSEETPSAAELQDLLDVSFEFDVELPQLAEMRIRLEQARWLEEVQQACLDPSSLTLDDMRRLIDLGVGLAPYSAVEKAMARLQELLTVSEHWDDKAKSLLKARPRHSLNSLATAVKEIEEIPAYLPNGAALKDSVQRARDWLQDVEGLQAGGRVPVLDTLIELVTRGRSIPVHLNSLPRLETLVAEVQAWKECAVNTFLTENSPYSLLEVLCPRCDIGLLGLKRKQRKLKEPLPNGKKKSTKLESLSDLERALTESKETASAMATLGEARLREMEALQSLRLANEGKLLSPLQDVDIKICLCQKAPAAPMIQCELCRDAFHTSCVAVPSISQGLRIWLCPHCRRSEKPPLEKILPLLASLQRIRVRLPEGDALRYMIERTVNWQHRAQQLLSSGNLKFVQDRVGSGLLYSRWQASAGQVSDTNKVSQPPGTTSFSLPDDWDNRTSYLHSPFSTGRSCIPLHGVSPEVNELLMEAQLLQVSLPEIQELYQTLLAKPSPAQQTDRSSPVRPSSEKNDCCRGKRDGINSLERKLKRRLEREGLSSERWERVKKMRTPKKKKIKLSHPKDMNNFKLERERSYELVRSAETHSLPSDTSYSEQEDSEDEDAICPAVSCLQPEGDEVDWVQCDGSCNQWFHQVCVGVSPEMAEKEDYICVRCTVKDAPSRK

SMILES	activity change, negative = inhibition	Potency
CC(C)(C)C(=O)c1cn(CCOc2ccccc2F)c2ccccc12	-10.2%	–
Cn1cc(CN2C[C@@H](CO)[C@H](C(=O)NC3CC3)C2)cn1	-2.64%	–
CCc1nc2nc3c(cn2n1)C(=O)CC(c1ccc(Cl)cc1)C3 (stereo not drawn)	-0.51%	–
Cc1nc(CCNc2nccc(-c3cccnc3)n2)nc2c1CCCC2	–	28.2 µM (active)
Fc1ccc(CNC[C@H]2Cn3c(-c4ccc5c(c4)OCCO5)cnc3CO2)cc1	-24.6% [at 86.2 µM]	–
CCC1(C)CC(CC(=O)OC(C)CN(C)C)(c2ccccc2)CCO1 (stereo not drawn)	32.5%	–
O=C(N[C@H]1CCOC[C@H]1C1CCOCC1)c1cccc2nccnc12	-6.52%	–
NCc1ccccc1-c1cccc(C(F)(F)F)c1	-5.98% [at 149 µM]	–
COc1ccc(-c2noc(CCC(=O)Nc3ccn(C)n3)n2)cc1	-1.76%	–
CN=c1scc(-c2cccs2)n1/N=C/c1cccs1	4.26%	–
O=C(NCC1Cn2cccc2CN1Cc1ccccc1)c1ccco1 (stereo not drawn)	–	28.2 µM (active)
N#CCCC(C#N)Cn1nc(-c2ccccc2)c2ccccc2c1=O (stereo not drawn)	4.44%	–
CCOc1cccc2cc(-c3cc(=O)oc4cc(OC(=O)N5CCOCC5)ccc34)c(=O)oc12	-7.16%	–
Cc1ccc(C)n1-c1c(C(=O)NCCN2CCOCC2)sc2ncccc12	-13.7%	–
CC#CC(=O)N1CCCC(C(=O)Nc2cccc(-c3cccc(C)c3)c2)C1 (stereo not drawn)	7.67%	–
O=C(NCc1ccccc1C(F)(F)F)c1cc2n(n1)CC(c1ccc3c(c1)OCO3)OC2 (stereo not drawn)	–	31.6 µM (active)
COc1ccc(-c2ocnc2C(=O)Nc2cccc(Cl)c2)cc1	10.2%	–
CCCOc1ccc2ccccc2c1CN(C)C(=O)c1n[nH]c(=O)c2ccccc12	21.4%	–
Cn1c(=O)c2c(nc(SCC(=O)Nc3ccccc3)n2Cc2ccccc2Cl)n(C)c1=O	12.9%	–
CC(=O)c1ccc(NC(=O)N2CCc3c(nc(-c4ccc(F)cc4)[nH]c3=O)C2)cc1	–	25.1 µM (active)
Cc1noc(C)c1CC(=O)N1CCC(c2n[nH]c(=O)n2Cc2ccc(F)cc2)CC1	3.93%	–
Oc1c(C=Nc2ccc(F)c(Cl)c2)ccc2ccccc12	11.3%	–
COc1ccccc1C(=O)N1CCC(n2cnnc2C2CC2)CC1	-11.8%	–
O=C(NC1CCCCC1)c1ccc2c(c1)N(Cc1ccc(Cl)cc1)C(=O)c1ccccc1S2=O (stereo not drawn)	-4.14%	–
CCc1ccc(CCC(=O)NC)cc1	7.21%	–
Cc1ccc(-c2ccc3nnc(CNC(=O)c4cccnc4)n3n2)cc1C	–	31.6 µM (active)

SMILES	activity change, negative = inhibition	Potency
C=CCNC(=O)c1cn2c(n1)CN([S+](C)(=O)[O-])CC2	9.43% [at 149 µM]	–
O=C(NNC(=O)C1CCC1)c1ccccc1	26.8%	–
O=C(CSc1ncc(-c2ccc(Cl)cc2)o1)Nc1ccc(F)cc1	5.5%	–
O=C(Nc1cccc(Cl)c1)[C@@H]1C[C@H](c2ccc(F)cc2)N([S+](=O)([O-])C2CC2)C1	-4.57% [at 86.2 µM]	–
Cc1cccc(C)c1NC(=O)CSc1nc(C)c(C)o1	19.2%	–
c1cncc(CNc2cc(-c3cnc4ccccc4n3)c3cc[nH]c3n2)c1	-21.9%	–
CC1(c2cccnc2)N(CCOc2ccccc2)C(=O)OC12CCN(C(=O)c1cccc(Cl)c1)CC2 (stereo not drawn)	-16.2%	–
CC1CCCN(CC(=O)Nc2oc3ccccc3c(=O)c2-c2ccc(F)cc2)C1 (stereo not drawn)	-1.49%	–
Nc1cc(OCC(F)(F)F)cc(OCC(F)(F)C(F)F)c1	8.06%	–
Cc1nn(C)cc1CNC(=O)c1cc2nc(-c3ccc(Cl)s3)cc(C(F)(F)F)n2n1	33.1%	–
Cc1ccc(N2CCN(C(C(=O)O)c3c[nH]c4cc(NC(=O)C(C)C)ccc34)CC2)c(C)c1 (stereo not drawn)	10.2%	–
CC(=O)Nc1cccc(C(=O)N2CCC3(CC2)NC(=O)N(c2cccc(Cl)c2)N3)c1	-3.68%	–
Cc1c(Cl)cccc1NC(=S)NCCSc1ccc(Cl)cc1	-3.71%	–
Cc1ccccc1C(=O)NCc1nnc2ccc(-c3ccccc3)nn12	–	31.6 µM (active)
Cn1cccc1CN1CCn2c(nn(-c3cccc(Cl)c3)c2=O)C1	–	63.1 µM (active)
CCN(CC)c1ccc(C(=S)N(C)C)cc1	-28.5%	–
Cc1ccc(C(=O)C(C)OC(=O)Cc2n[nH]c(=O)c3ccccc23)cc1C (stereo not drawn)	15.4%	–
CCNC(=O)NC(=O)CSc1nc(-c2ccco2)nc2ccccc12	-20.4%	–
NC(=O)CN1CCC(NC(=O)c2cccc(F)c2)CC1	8.54%	–
O=C(Nc1ccc2oc(-c3cccc(Cl)c3)nc2c1)c1ccc(F)cc1	12.7%	–
COc1nc2ccccc2nc1N1CCC(C(=O)NCc2ccccc2)CC1	-1.01%	–
CCN1CCC(N(Cc2cccs2)C(=O)Nc2cc(Cl)ccc2C(=O)OC)CC1	-26.5%	–
CCc1noc(-c2cccn3c(CNC(=O)c4cccc(Cl)c4)nnc23)n1	–	31.6 µM (active)
Cc1c(C(=O)N(Cc2nc3ccccc3c(=O)[nH]2)C(C)C)oc2ccc(Cl)cc12	-4.06%	–
Cc1ccc(C(=O)NC2CCN(C(=O)Nc3ccc(F)cc3)CC2)cc1	21.4%	–
COCCCNS(=O)(=O)c1cccc(S(=O)(=O)c2cccc(S(=O)(=O)NCCCOC)c2)c1	0.814%	–

SMILES	activity change, negative = inhibition	Potency
CC(NC(=O)c1ccc(F)cc1)C12CC3CC(CC(C3)C1)C2 (stereo not drawn)	14.3%	–
Cc1cc(C)c2nc(SCC(=O)NC(=O)NC(C)(C)C)cc(C)c2c1	1.49%	–
COc1ccc(Cl)cc1NC(=O)N1CCC2(CC1)N=C(c1ccc(C)c(C)c1)C(=O)N2	6.31%	–
COc1ccc(C(=O)OCC(=O)NCCCc2ccccc2)cc1OC	31.7%	–
O=C(NC1(c2ccc(Cl)cc2)CCC1)c1cc(Cl)c[nH]1	4.6%	–
C[S+](=O)([O-])c1ccc(-c2cnc3n[nH]c(-c4ccccc4)c3n2)cc1	–	35.5 µM (active)
O=C(Cc1cccc(Cl)c1)N1CCC2(CN[S+](=O)([O-])c3cccnc3O2)C1 (stereo not drawn)	9.87% [at 115 µM]	–
CC(Sc1ncnc2nc[nH]c12)C(=O)NCc1ccc(Cl)c(Cl)c1 (stereo not drawn)	11.4%	–
CCOc1cc(C2CC(=O)NC(SCC(=O)OC)=C2C#N)ccc1O (stereo not drawn)	-15.6%	–
COc1cccc(-c2ccc(F)c(C(N)=O)c2)c1OC	-22.1%	–
Cc1cn2nc(C(=O)NCc3ccc(F)cc3)cc2c(N2CCCC2)n1	–	25.1 µM (active)
CCc1cccc(-n2c(SCc3nc4ccccc4o3)nnc2N2CCOCC2)c1	-1.04%	–
N#Cc1nc(/C=C/c2ccc(F)cc2)oc1NC1CCCCC1	-163%	–
COc1ccc(-c2cc(N3CCCN(C(=O)c4ccc(OC)cc4C)CC3)n[nH]2)cc1	-18.9%	–
O=C1c2ccccc2NC(c2cnc3ccccc3n2)N1c1ccc(Cl)cc1 (stereo not drawn)	3.11%	–
COc1ccc(C(C)=O)cc1CSCc1coc(-c2ccc(C)cc2)n1	-2.24%	–
CN(C)C(=O)c1nc(-c2ccc(Cl)cc2Cl)c2cnccn12	–	100 µM (active)
COCCNC(=O)[C@@H]1C[C@@H](O)CN1C1CCN(C(=O)CCc2ccccc2)CC1	-11.6%	–
COc1ccc(C(=O)N[C@H](C(=O)NCc2ccccc2)C(C)C)cc1	10%	–
O=S(=O)(Oc1ccccc1C(=S)N1CCOCC1)c1ccc(Cl)cc1	-14.3%	–
Cc1ccc(NC(=O)N2CCC(OC3CCN(S(C)(=O)=O)CC3)CC2)cc1F	22.8%	–
Cc1c(C)n2c3c(=O)[nH]c(=O)n(C)c3nc2n1CCN1CCN(Cc2ccc(F)cc2)CC1	16.1%	–
Cc1ccc(-c2ccc3nnc(CNC(=O)c4ccncc4)n3n2)cc1C	–	28.2 µM (active)
O=C(NC12CC3CC(CC(C3)C1)C2)c1cccc2ncccc12	8.17%	–
Cn1ncc2c(C(=O)NCc3cccnc3)cc(C(C)(C)C)nc21	–	100 µM (active)
COc1ccc(C(=O)N[C@H]2C[C@@H](c3nc(-c4ccc(OC)cc4)no3)N(C)C2)cc1	-9.77% [at 86.2 µM]	–

SMILES	activity change, negative = inhibition	Potency
CC(C)CNC(=O)N1C[C@@H](Oc2cccnc2)C[C@H]1C(=O)N1CCOCC1	-18.3%	–
CCn1cnnc1CC1CCN(C(=O)c2cc(-c3ccc(F)cc3)nc3ccccc23)CC1	–	22.4 µM (active)
COc1cccc(-c2ncc3c(n2)OCCN(Cc2ccc(F)cc2F)C3=O)c1OC	-12.7% [at 86.2 µM]	–
COc1c(CNCc2cccnc2N2CCOCC2)c(C)nn1C	-5.58%	–
CSc1ccc(CNC(=O)c2cc3c(N4CCCC4)nc(C)cn3n2)cc1	–	28.2 µM (active)
Cc1ccc(C(NC(=O)c2ccccc2Cl)C(Cl)(Cl)Cl)cc1 (stereo not drawn)	3.03%	–
COc1ccc(OC2CCN(C(C)=O)CC2)c(C(=O)NCc2snnc2C)c1	5.6%	–
O=C(COC(=O)Cc1ccc(Cl)c(Cl)c1)NCc1ccc(F)cc1	5.54%	–
COc1ccc(NC(=O)CSc2nccn2-c2cccc(C(F)(F)F)c2)cc1	2.82%	–
CCC(=O)Nc1ccc(Cl)cc1C	-3.1%	–
COc1ccc(CNC(=O)NCC(=O)N2CCCCCCNC(=O)CC2c2ccccc2)cc1 (stereo not drawn)	10.8%	–
Cc1oc(-c2cccs2)nc1CC(=O)N1CCCC1c1ccccc1 (stereo not drawn)	724%	–
COc1ccc(NC(=O)CCCC2CCCCC2)c(OC)c1	-4.56%	–
COCCn1c(C)nnc1-c1cc(-c2cccc(F)c2)ccn1	5.49% [at 86.2 µM]	–
COc1cc(-c2ccnc3nc(C4CC4)nn23)cc(OC)c1OC	–	17.8 µM (active)
C=CCOC(=O)Nc1nc2c(s1)C[C@@H]1[C@](C)(CO)[C@H](O)CC[C@@]1(C)[C@@H]2CC(=O)N(CC)CC	1.16%	–
COCCSCC(=O)N1CCOC(C)(C)C1	26.5%	–
COc1ccccc1Cc1nnc(NC(=O)c2cccc(NC(=O)c3ccccc3)c2)s1	-7.98%	–
Cc1ccc(F)cc1NC(=O)CCc1c[nH]c2ccccc12	17.4%	–
COc1nc2nc(CC3CC3)n(C)c2cc1-c1cccc(NC(C)=O)c1	–	35.5 µM (active)
CC(C)CN[C@H]1[C@H](O)[C@H](O)C[C@@H]1c1ccc(N2CCOCC2)nc1	–	35.5 µM (active)
Cc1ccc(N(CC(=O)NC2CCCCCCC2)S(=O)(=O)N(C)C)cc1	15.6%	–
CN(C)C(=O)NC1CCN(c2nc3ncccc3o2)CC1	–	31.6 µM (active)
Cc1cc(C(=O)NCCc2ccc(Cl)cc2)c(C)o1	-33.8%	–
CNS(=O)(=O)c1ccc(NC(=O)Nc2ccc3c(c2)OCO3)cc1	5.61%	–
